The entries come from a sample that favours hits as a whole.
RBX1-CUL1 inh – blocks human RBX1-Cullin-1 di-ubiquitin formation | P62877+Q13616 | in vitro K48 di-Ub FRET, acceptor:donor ratio, 45 min | inhibition, % at 10 µM | actives 0.6% (n = 140,000) | AID 1347404; in the data active = inhibition above about 25%
Target sequence (P62877 whole entry, looked up): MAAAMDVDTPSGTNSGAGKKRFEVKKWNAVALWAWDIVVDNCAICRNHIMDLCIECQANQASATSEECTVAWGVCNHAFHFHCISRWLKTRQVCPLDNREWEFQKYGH
Target sequence (Q13616 whole entry, looked up): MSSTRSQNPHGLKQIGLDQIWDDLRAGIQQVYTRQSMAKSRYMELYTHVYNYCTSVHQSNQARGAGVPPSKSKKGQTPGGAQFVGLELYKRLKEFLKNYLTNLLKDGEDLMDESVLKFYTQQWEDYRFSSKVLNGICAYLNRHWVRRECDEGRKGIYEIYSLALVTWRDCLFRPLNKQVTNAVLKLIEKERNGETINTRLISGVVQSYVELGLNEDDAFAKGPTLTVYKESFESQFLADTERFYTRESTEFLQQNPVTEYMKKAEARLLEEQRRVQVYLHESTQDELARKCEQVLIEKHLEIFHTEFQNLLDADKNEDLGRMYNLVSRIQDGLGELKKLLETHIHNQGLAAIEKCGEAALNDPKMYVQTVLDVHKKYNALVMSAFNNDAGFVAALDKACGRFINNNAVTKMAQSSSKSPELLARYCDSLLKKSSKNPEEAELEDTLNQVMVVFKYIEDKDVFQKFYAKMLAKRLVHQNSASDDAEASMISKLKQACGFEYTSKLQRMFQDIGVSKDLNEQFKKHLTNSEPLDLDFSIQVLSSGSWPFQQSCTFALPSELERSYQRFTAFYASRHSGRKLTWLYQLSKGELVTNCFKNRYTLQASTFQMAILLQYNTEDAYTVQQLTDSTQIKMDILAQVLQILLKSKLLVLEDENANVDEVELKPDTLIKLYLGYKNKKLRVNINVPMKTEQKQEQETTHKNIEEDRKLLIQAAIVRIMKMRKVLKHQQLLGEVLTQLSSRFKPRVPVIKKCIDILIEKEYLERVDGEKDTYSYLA
* marks the source's active call; other numbers are inactive results.

SMILES | RBX1-CUL1 inh
COC(=O)Nc1nc2cc(Oc3ccc(NC(C)=O)cc3)c(C)cc2[nH]1 | -11.1
Cc1c(OC(=O)C2CCCN2C(=O)OC(C)(C)C)ccc2c1oc(=O)c1ccccc12 (stereo unspecified) | -6.4
CSc1nc(Oc2ccc(F)cc2Cl)cc(-n2nc(SC)c(C#N)c2N)n1 | 1.0
CCOC1=NC(=O)C(CC)C(=O)O1 (stereo unspecified) | 5.3
COC(=O)c1ccc(N2NC(=O)/C(=C/c3ccc(-c4ccc(Cl)c(C(=O)O)c4)o3)C2=O)cc1 | 35.3*
COc1ccc(C(=O)Nc2ccc(S(=O)(=O)N3CCCCCC3)cc2)cc1 | -6.5
CC(C)(C)c1ccc(C(=O)N2CCN(CCNC(=O)C(=O)Nc3ccc(Cl)cc3)CC2)cc1 | -7.3
Cc1cccc(C)c1OCC(=O)Nc1ccc(Cl)c(-c2nc3ccccc3c(=O)o2)c1 | 2.2
NS(=O)(=O)c1ccc(N=C2CC(=O)Oc3ccccc32)cc1 | 4.3
CCOC(=O)c1c(C)n(-c2ccccc2)c2ccc(OC(=O)c3ccccc3Cl)cc12 | -2.2
Cc1ccc(Cl)cc1-c1ccc(/C=C2/C(=O)NC(=S)N(c3ccc(F)cc3)C2=O)o1 | 45.9*
Cc1cccc(CS(=O)(=O)NCc2ccccc2)c1 | 2.2
NS(=O)(=O)c1ccc(CNC(=O)/C=C/c2c(Cl)cccc2Cl)cc1 | 15.8
CCn1c(=O)c2c(nc3n(-c4cccc(C)c4)c(C)cn23)n(C)c1=O | 3.2
O=C(c1csc2nc(-c3cccc(Cl)c3)cn12)N1CCC[C@H]1CO | -4.4
CCc1cccc(C)c1NC(=O)CCn1nc(C)c2c(C)n(-c3ccccc3)nc2c1=O | 1.8
O=C1C(Cl)=C(N2CCN(S(=O)(=O)c3ccc(F)cc3)CC2)C(=O)c2ccccc21 | 63.9*
O=C1CC(CSc2nc3ccccc3[nH]2)=NC(=O)N1 | 10.5
CCCN(CCC)S(=O)(=O)c1ccc(C(=O)Nc2nc3ccc(Cl)cc3s2)cc1 | 3.2
CCCCC1(C(C)(C)C)NS(=O)(=O)c2ccccc21 (stereo unspecified) | 2.8
O=C1C(Cl)=C(N2CCN(Cc3ccccc3)CC2)C(=O)c2ccccc21 | 104.4*
O=C1Oc2ccccc2C(=O)C1C(c1ccc(F)cc1)C1C(=O)Oc2ccccc2C1=O (stereo unspecified) | -0.4
CCN1C(=O)CC2Sc3ccccc3N=C21 (stereo unspecified) | -6.1
C=CCOc1ccc(Br)cc1/C=C1/SC(=O)NC1=O | -10.8
CCCCN1C(=O)C(=Cc2ccco2)C(=O)N(CCCC)C1=S | 98.9*
SMILES | RBX1-CUL1 inh
COc1ccc(C2C3=C(N=c4s/c(=C/c5ccc(C(=O)O)cc5)c(=O)n42)c2ccccc2CC3)cc1OC (stereo unspecified) | 91.7*
Cc1cc(=O)oc2cc(OCCSc3ccccc3)ccc12 | -3.0
Cc1ccc(N2C(=O)/C(=C/c3ccc(-c4ccccc4)o3)C(=O)NC2=S)cc1Cl | -2.4
CC(Oc1ccc(Cl)cc1)C(=O)N/N=C/c1ccc(Cl)cc1Cl (stereo unspecified) | 3.3
O=C(Nc1ccccc1)Oc1c(Cl)cc2oc(=O)sc2c1Br | 16.0
CCOc1cccc(CNc2ccc(O)cc2)c1OCc1ccccc1 | 97.0*
O=c1[nH]c(-c2cccc(Cl)c2Cl)nc2sc3c(c12)CCCCCC3 | -11.6
COc1ccc(OC)c(NC(=O)c2c(NCc3ccc(C)o3)sc3c2CCCCC3)c1 | 30.2*
CCC(CC)C(=O)N1CCN(S(=O)(=O)c2ccc(F)cc2)CC1 | 6.6
COCC(=O)Oc1c(Sc2ccc(C)cc2)c(C)nn1C(C)(C)C | 58.7*
CC(/C=C/c1ccco1)=N/NC(=O)c1ccccc1Cl | -1.9
O=C1OC2(CCCC2)OC(=O)C1=Cc1ccc(Nc2ccc(F)cc2)o1 | 6.8
COc1ccc(OC)c(NC(=S)N2C(=O)CCC2=O)c1 | 0.1
Cc1ccc(NC(=O)CN2C(=O)S/C(=C\c3ccc(N4CCCC4)c(F)c3)C2=O)c(C)c1 | -5.6
Cc1occc1C(=O)N1CCC(N2CCCC(C(=O)NC3CC3)C2)CC1 (stereo unspecified) | 25.0*
O=C(Nc1ccc(CN2CCCCC2)cc1)c1cc2ccccc2o1 | 2.1
CCc1ccccc1NS(=O)(=O)c1ccc2c(c1)C(=O)C(C(=O)N(CC(C)C)CC(C)C)C=N2 (stereo unspecified) | 5.6
COc1ccccc1NC(=O)c1c(NCc2ccc(C)o2)sc2c1CCCCC2 | 23.5
Cc1ccc(-c2csc(/C(C#N)=C/c3ccccc3)n2)cc1 | -15.4
O=C1NN(c2cccc(Cl)c2)C(=O)/C1=C/c1ccc(O)cc1 | 10.6
C=CCn1c(O)c(N=NC(=O)COc2ccccc2Cl)c2ccccc21 | 7.6
COc1cccc(C(=O)Oc2c(Sc3ccc(C)cc3)c(C)nn2C(C)(C)C)c1OC | -3.1
O=c1cc(C(F)(F)F)nc(N2CCN(Cc3ccccc3)CC2)[nH]1 | 5.0
CCOc1cc(C#N)c(NC(=O)c2ccc(C(=O)OC)cc2)cc1OCC | -1.9
O=C(O)c1cccc(NC(=O)c2ccc3c(c2)C(=O)N(C2CCCCC2)C3=O)c1 | 26.5*
SMILES | RBX1-CUL1 inh
O=C(O)CCNc1nc(-c2ccccc2)nc2ccccc12 | 3.0
Cc1[nH]c2ccc(OCC(C)C)cc2c(=O)c1CN1CCN(C)CC1 | 4.0
CCOc1ccccc1N1CCN(C(=O)/C=C/c2ccc(Br)cc2)CC1 | -7.9
COc1nc(Cl)cn(-c2ccc(C)cc2)c1=O | 3.4
COc1cccc(C2CCCN2c2nncc(-c3ccccc3F)n2)c1 (stereo unspecified) | 2.3
CCN1C(=O)/C(=C/c2ccc(C)cc2)N(C)C1=S | 3.8
Nc1cc(S(=O)(=O)O)cc(C(=O)O)c1O | 11.6
COc1ccc(NC(=O)CSc2ncc3c(n2)-c2cc(Cl)ccc2N(Cc2ccccc2F)S3(=O)=O)cc1 | 44.8*
COc1c(I)cc(I)cc1/C=C1\C(=O)NN(c2cccc(Cl)c2)C1=O | 48.4*
CC(C)C1=NN2C(=N)/C(=C/c3ccc(-c4cc(Cl)cc(Cl)c4)o3)C(=O)N=C2S1 | -0.6
COc1ccccc1C(=O)Oc1ccc2c(C)cc(=O)oc2c1 | -1.2
COc1cc(CC2=NC(=O)N(Cc3ccc(C)cc3)C2=O)ccc1OCc1cccc(C(=O)O)c1 | 17.5
O=C1SC(SCc2ccccc2Cl)=N/C1=C\C=C\c1ccco1 | 88.1*
C=CC[n+]1ccc(COC(=O)Nc2ccc(Cl)c(Cl)c2)cc1 | 6.3
CCCCCCCC1=NN2C(=N)/C(=C/c3ccc(-c4ccc(Cl)cc4)o3)C(=O)N=C2S1 | 2.7
CC(=O)/C(C#N)=C/c1ccc(C#N)o1 | 2.7
Cc1sc2nc(SCC(=O)O)n(-c3ccc(Cl)cc3)c(=O)c2c1C | 13.4
O=C1NC(=S)N(c2ccc(Br)cc2)C(=O)/C1=C/c1cn(CC(=O)N2CCCc3ccccc32)c2ccccc12 | -9.9
CCN=C1CC=C(Br)C=C(C(=O)/C=C/c2c(Cl)cccc2Cl)C1=O | 89.5*
CCCc1c(C(=O)NC(C)C)nnn1-c1ccccc1 | -7.9
O=C(O)c1ncccc1C(=O)N1CCN(C(=O)c2ccco2)CC1 | -8.1
Cc1ccccc1CCC(=O)N1CCCC(CO)(Cc2ccc(F)cc2)C1 (stereo unspecified) | 1.8
